Test results published in PubChem BioAssay AID624296 (National Center for Advancing Translational Sciences (NCATS), 2012).
Where “and” joins values, the source holds several entries; their conditions need not be identical. Equal values may be shown once. In all, about 350,000 compounds went through this assay and about 9,900 (2.8%) were called active. Entries that show only a call come without a potency. Another 15% or so got no clear call; they are omitted. Calls come from the whole dose curve; as a rule, active = well fitted activation curve with a large enough effect; inconclusive = small, poorly fitted or top-dose-only effect; inactive = no such curve, though single readings can be large or run the other way. Many of the other results were omitted from the sample, so actives are more common in it than they were. A structure can be active in one record and inactive in another.
Potency is the fitted concentration of half-maximal effect.

Experiment: A quantitative high throughput screen for small molecules that induce DNA re-replication in MCF 10a normal breast cells. Note: nearly all actives have a fitted effect of over 50% in size.
Settings: MCF 10A DNA re-replication, Hoechst nuclear intensity, 48 h; series mostly up to 46.1 µM
With `O=C(NCC1CCCO1)c1cc(-c2ccccc2)nc2ccccc12` (configuration not stated) the Potency was “inactive”.
For `COC(=O)c1ccc(C)c(NC(=O)Cn2c(C)csc2=O)c1`, the Potency was “inactive”.
For `CC1CN(Cc2ccccc2)C(=S)NC1=O` (configuration not stated), the Potency was “inactive”.
For `Cc1noc(C)c1COc1ccc(C(=O)NCCOc2ccccc2)cc1`, the Potency was “inactive”.
In the case of `CCOc1ccc(-n2c(SCC(=O)OC)nc3sc4c(c3c2=O)CCN(C)C4)cc1`, the Potency is reported as “inactive”.
With `O=C(OCC(=O)N1CCCCCC1)c1cnc(Cl)c(Cl)c1` the Potency was “inactive”.
With `COC(=O)Cc1csc(/N=C/c2c(O)n(-c3cccc(C(F)(F)F)c3)c(=O)c3ccccc23)n1` the Potency was “inactive and 3.26 µM (active)”.
With `CCc1nnc(NC(=O)c2sc3nc(C)cc(COC)c3c2N)s1` the Potency was “inactive”.
For `COc1cc(C(=O)OCc2cc(=O)n3ccsc3n2)ccc1OC(C)C`, the Potency was “inactive”.
With `CC/C(=N\NC(=O)c1ccccc1Cl)c1ccc(Br)s1` the Potency was “inactive”.
With `COc1ccc(OCCCC(=O)Nc2cccc(S(=O)(=O)N3CCCCCC3)c2)cc1` the Potency was “inactive”.
For `N#Cc1ccc(Oc2ccc(C(F)(F)F)cc2NC(=O)c2ccc(F)cc2)cc1`, the Potency was “inactive”.
With `COC(=O)c1sc(N2CCN(Cc3ccccc3)CC2)nc1N` the Potency was “inactive”.
With `CN(Cc1ccc(F)cc1)C(=O)CN1C(=O)c2ccccc2S1(=O)=O` the Potency was “inactive”.
For `CCC(CO)Oc1cc(NC(=O)c2cccc3ccccc23)c2ncn(C(C)C)c2c1` (configuration not stated), the Potency was “inactive”.
With `CC(C)(C)c1ccc(/C=C/C(=O)NC2CCS(=O)(=O)C2)cc1` (configuration not stated) the Potency was 0.92 µM (active).
With `COc1ccc2[nH]c(=O)c(CNc3ccc(C)c(C)c3)cc2c1` the Potency was 14.6 µM (active).
In the case of `O=C(NCCN1CCOCC1)c1ccc(/C=C2\Sc3ccccc3N(Cc3ccc(F)cc3)C2=O)cc1`, the Potency is reported as 18.4 µM (active).
For `O=C(NN=C1CCC(=NNC(=O)c2cccnc2)CC1)c1cccnc1`, the Potency was 0.58 µM (active).
For `COc1ccc(/C=C/C(=O)Nc2c(C)nn(C)c2C)cc1COc1ccc(Br)cc1`, the Potency was 4.61 µM (active).
In the case of `COc1ccc2nc(SCC(=O)Nc3c(C)cc(C)cc3C)[nH]c2c1`, the Potency is reported as “inactive”.
For `CCOc1ccc(S(=O)(=O)NCC2CCCO2)cc1` (configuration not stated), the Potency was “inactive”.
For `COc1cccc(CC(=O)Nc2ccc(-c3csc(C)n3)cc2)c1`, the Potency was 9.2 µM (active).
In the case of `COc1cc(N)c(Cl)cc1C(=O)OCC(=O)c1ccc2c(c1)NC(=O)CO2`, the Potency is reported as “inactive”.
With `Cc1ccc(S(=O)(=O)N2CCN(C(=O)c3cc(S(=O)(=O)N4CCOCC4)ccc3F)CC2)cc1` the Potency was “inactive”.
In the case of `COc1ccccc1N1CCN(S(=O)(=O)c2ccc(Cl)cc2)CC1`, the Potency is reported as “inactive”.
With `O=C(OCCOc1ccccc1F)c1cc(S(=O)(=O)N2CCOCC2)ccc1F` the Potency was “inactive”.
In the case of `Cc1nc2ccc(N)nc2nc1C`, the Potency is reported as “inactive”.
With `COC(=O)Nc1nc2ccc(Sc3ccccc3)cc2[nH]1` the Potency was 904 nM (active) and 1.16 µM (active).
With `CCCCn1c(N)c(N(CCC(C)C)C(=O)COC(=O)c2ccc(CC)cc2)c(=O)[nH]c1=O` the Potency was “inactive”.
With `CC/C(=C\c1ccc(Cl)cc1)c1ccncc1` the Potency was “inactive”.
In the case of `COc1cccc(CC2(CO)CCN(Cc3cnc(-c4cccc(C)c4)nc3)CC2)c1`, the Potency is reported as “inactive”.
With `CCOC(=O)C(C)n1cnc2c(nnn2-c2cccc(OC)c2)c1=O` (configuration not stated) the Potency was “inactive”.
In the case of `CC1=C(C(=O)OCc2ccccc2)C(c2ccc(C(F)(F)F)cc2)NC(=O)N1CCCCCC(=O)O` (configuration not stated), the Potency is reported as “inactive”.
For `COc1ccc(C2=NN(c3ccccc3)C(c3cccs3)C2)cc1` (configuration not stated), the Potency was 3.26 µM (active).
For `CSc1nc(N(C)NC(=O)c2cccc(C)c2)c2ccccc2n1`, the Potency was 0.231 µM (active).
In the case of `O=C(CSc1nc2ccccc2c(=O)[nH]1)Nc1nc(-c2ccc(Br)cc2)cs1`, the Potency is reported as “inactive”.
In the case of `CCC(=O)Nc1ccc2nc(C)n(Cc3ccccc3Cl)c(=O)c2c1`, the Potency is reported as “inactive”.
For `CC1(C)CC(=O)C=C(c2cccc3c2Oc2ccccc2S3)C1`, the Potency was “inactive”.
For `CC1CCc2[nH]c3ccc(C(=O)N(C)CC(=O)Nc4cccc(F)c4)cc3c2C1` (configuration not stated), the Potency was “inactive”.
In the case of `Cc1onc(-c2c(F)cccc2Cl)c1C(=O)Nc1cccc(S(=O)(=O)N2CCCCC2)c1`, the Potency is reported as 14.6 µM (active).
In the case of `COc1ccc(C(=O)OC(C)C(=O)NC2CCCC2)cc1S(=O)(=O)N1CCOCC1` (configuration not stated), the Potency is reported as “inactive”.
In the case of `COc1ccc(-c2nnc(-c3ccc4ccccc4c3)o2)cc1`, the Potency is reported as “inactive”.
In the case of `COc1ccc(CCNC(=O)COC(=O)C2CC2C)cc1` (configuration not stated), the Potency is reported as “inactive”.
In the case of `O=C(c1ccc(Oc2ccc(Cl)cc2)c([N+](=O)[O-])c1)N1CCCC1`, the Potency is reported as “inactive”.
In the case of `Cc1ccc(SCC(=O)N2CCN(c3ccc(F)cc3)CC2)cc1`, the Potency is reported as “inactive”.
In the case of `COC(=O)C1=CO[C@@H](O[C@@H]2O[C@H](CO)[C@@H](O)[C@H](O)[C@H]2O)C2C1C[C@H](O)[C@@H]2C` (some centres not stated), the Potency is reported as “inactive”.
For `Cc1ccc(-c2nc3ccccc3[nH]2)cc1NC(=O)c1sc2ccccc2c1Cl`, the Potency was 20.6 µM (active).
In the case of `CC[C@]12c3[nH]c4ccc(Cl)cc4c3CCN1C(=O)[C@@H](CC(=O)NCCN1CCOCC1)C[C@@H]2C(=O)N1CCN(C(=O)C2CC2)CC1`, the Potency is reported as “inactive”.
For `CC[C@]1(O)CC2CN(CCc3c([nH]c4ccccc34)[C@@](C(=O)OC)(c3cc4c(cc3OC)N(C=O)[C@H]3[C@@](O)(C(=O)OC)[C@H](OC(C)=O)[C@]5(CC)C=CCN6CC[C@]43[C@@H]65)C2)C1` (some centres not stated), the Potency was 0.651 µM (active).
In the case of `Cc1ccc(Br)c(NS(=O)(=O)c2cccc(C(=O)N3CCNC(=O)C3)c2)c1`, the Potency is reported as “inactive”.
For `CCOC(=O)C1=C(C)N(C[C@@H]2CC[C@@H](Cc3ccc(-c4ccccc4)cc3)O2)C(=O)NC1c1ccc([N+](=O)[O-])cc1` (some centres not stated), the Potency was “inactive”.
In the case of `CCOC(=O)c1sc(=S)n2c1[nH]c(=O)c1ccc(C(=O)OC)cc12`, the Potency is reported as “inactive”.
For `O=C(/C=C/c1ccccc1)N/C(=C/c1ccccc1)C(=O)Nc1ccccc1O`, the Potency was “inactive”.
For `CCN(CC(=O)Nc1cc(Cl)ccc1C)C(=O)CSCc1ccccc1`, the Potency was “inactive”.
For `CC(=O)NC1=NN(C(C)=O)C(C)(c2ccc(Cl)s2)S1` (configuration not stated), the Potency was 8.2 µM (active).
In the case of `CC1CCCCC1NC(=O)Cn1cnc2c1c(=O)n(C)c(=O)n2C` (configuration not stated), the Potency is reported as “inactive”.
With `Cc1c(CC(=O)NCCCCCC(=O)O)c(=O)oc2cc3occ(-c4ccccc4)c3cc12` the Potency was “inactive”.
In the case of `COc1cc(NC(=O)c2[nH]cnc2C(N)=O)cc(C(=O)Nc2cccc(C(F)(F)F)c2)c1`, the Potency is reported as 7.31 µM (active).
With `CCOC(=O)CCCCCC(=O)Nc1ccc2c(c1)CC(=O)N([C@@H](C)CO)C[C@H](C)[C@@H](CN(C)Cc1ccccc1)O2` the Potency was “inactive”.
For `COc1ccc(C(=O)Nc2ccccc2C(=O)NCc2ccco2)cc1`, the Potency was “inactive”.
With `COc1cccc2sc(N(CCCN(C)C)C(=O)CCS(=O)(=O)c3ccccc3)nc12` the Potency was 6.51 µM (active).
With `CSc1ncccc1C(=O)NCC(c1ccco1)N1CCCCC1` (configuration not stated) the Potency was “inactive”.
For `C[n+]1cccc(C(=O)O)c1`, the Potency was “inactive”.
For `COc1ccccc1C(=O)N1CC2(C)CC1CC(C)(C)C2` (configuration not stated), the Potency was “inactive”.
In the case of `C[C@@H]1NS(=O)(=O)c2cc(Cl)ccc2O[C@@H]1c1ccccc1`, the Potency is reported as “inactive”.
With `O=C(NCc1ccc2c(c1)OCO2)c1ccc(Cl)s1` the Potency was “inactive”.
In the case of `C/C(=N\Nc1ccc(Cl)nn1)c1ccccc1O`, the Potency is reported as “inactive”.
With `O=C(Nc1ccncc1)c1ccc(Cl)c([N+](=O)[O-])c1` the Potency was “inactive”.
For `CC(=O)NC1=NN(C(C)=O)C(C)(CCS(=O)(=O)c2ccc(Cl)c(Cl)c2)S1` (configuration not stated), the Potency was “inactive”.
With `COc1ccc(S(=O)(=O)N2CCN(C(C)C(=O)Nc3ccc(C(C)C)cc3)CC2)cc1` (configuration not stated) the Potency was “inactive”.
For `O=C(Nc1ccccc1)c1ccc(NC(=O)c2cccs2)cc1`, the Potency was “inactive”.
With `Cc1nc(N2CCOCC2)sc1C(=O)NN` the Potency was “inactive”.
In the case of `COc1ccccc1-c1nc(C#N)c(N2CCC(C(N)=O)CC2)o1`, the Potency is reported as “inactive”.
For `CCOc1ccc(Br)cc1S(=O)(=O)Nc1ccc(S(=O)(=O)Nc2cc(C)on2)cc1`, the Potency was “inactive”.
With `CCC1S/C(=N/N=C/c2ccco2)NC1=O` (configuration not stated) the Potency was “inactive”.
With `O=C(Nc1ccc(N2CCOCC2)cc1)c1cccc(S(=O)(=O)N2CCOCC2)c1` the Potency was “inactive”.
With `CCN(c1ccccc1)S(=O)(=O)c1ccc(OCC(=O)N2CCCC2)cc1` the Potency was “inactive”.
In the case of `CC(C)c1cc(N=O)cc(C(C)C)c1O`, the Potency is reported as “inactive”.
With `CC(=O)NC1=NN(C(C)=O)C(C)(c2ccc(C)cc2)S1` (configuration not stated) the Potency was “inactive”.
With `O=C(O)C(=Cc1ccccc1[N+](=O)[O-])c1ccccc1` the Potency was “inactive”.
In the case of `Cc1cc(C)nc(S/C=C/C(=O)c2ccccc2)n1`, the Potency is reported as 1.3 µM (active).
In the case of `Cc1cc(Cl)ccc1OCCCC(=O)NCc1ccncc1`, the Potency is reported as “inactive”.
For `CC(C)N(C(=O)c1ccc(-c2ccccc2F)cc1)C(C)C`, the Potency was “inactive”.
For `CN1C(c2ccc(F)cc2)=CS/C1=C(/C#N)c1nnc2n1-c1ccccc1SC2`, the Potency was “inactive”.
For `CCOc1cc(-c2cc(-c3ccc(NC(C)=O)cc3)nc(N)c2C#N)ccc1O`, the Potency was 18.4 µM (active).
In the case of `Cc1ccc2nc(N3C(=O)C(O)=C(C(=O)c4ccco4)C3c3cccc(O)c3)sc2c1` (configuration not stated), the Potency is reported as 23.1 µM (active).
With `CCOC(=O)N1CCN(C(=O)C2CCCN(c3ncnc4c3sc3cccc(F)c34)C2)CC1` (configuration not stated) the Potency was “inactive”.
For `O=C(/C=C/c1ccco1)NC(=S)N1CCCCC1`, the Potency was “inactive”.
With `CCN(CC(=O)Nc1c(F)cccc1F)C(=O)c1ccc(-c2ccc(C(C)=O)cc2)o1` the Potency was “inactive”.
With `O=C(c1snnc1-c1ccccc1)N1CCOCC1` the Potency was 0.651 µM (active).
With `O=C(N/N=C/c1ccc(O)c2ccccc12)c1cccnc1` the Potency was “inactive”.
For `O=C(O)C1=C[C@H](c2cccs2)C[C@H](OCCCCO)O1`, the Potency was “inactive”.
For `Cn1c(SCC(=O)Nc2ccc(N3CCOCC3)cc2)nnc1C(F)(F)F`, the Potency was “inactive”.
In the case of `Cc1ccc(C)c(N2CCN(C(=O)CCc3nc(-c4cccc(C(F)(F)F)c4)no3)CC2)c1`, the Potency is reported as “inactive”.
In the case of `NC(N)=N/N=C/c1ccc(Cl)c([N+](=O)[O-])c1`, the Potency is reported as “inactive”.
For `COc1cc(OC)cc(C(=O)NC(C(=O)N2CCC2)C(C)C)c1` (configuration not stated), the Potency was “inactive”.
In the case of `CC1CCCN(CC(=O)Nc2cc(Cl)ccc2Oc2ccccc2)C1` (configuration not stated), the Potency is reported as 18.4 µM (active).
With `COc1ccc(-c2csc(N3CCN(Cc4ccc5c(c4)OCO5)CC3)n2)cc1` the Potency was “inactive”.
In the case of `COc1ccc(Nc2ccc([N+](=O)[O-])cn2)cn1`, the Potency is reported as “inactive”.
In the case of `CCCN(CC(=O)Nc1ccccc1C)C(=O)c1ccc(OCC(=O)N2CCOCC2)c(OCC)c1`, the Potency is reported as “inactive”.
With `Cc1nc(N)sc1-c1ccccc1` the Potency was “inactive”.
